Screening data as filed in PubChem BioAssay.
MLL CXXC-DNA inh = qHTS Fluorescence Polarization Assay for Inhibitors of MLL CXXC domain - DNA interaction; Histone-lysine N-methyltransferase 2A (Homo sapiens), Q03164; MLL-CXXC / FITC-HOXA9 DNA fluorescence polarization; Potency, µM (top dose mostly 115 µM), for the others: top-dose activity change, negative = inhibition, actives largely listed as inhibitors; 0.037% of 290,000 active; AID 2662, 2010; active = well fitted inhibition curve with a large enough effect in the polarisation, with a control signal flat, not every such curve was filed as active; inconclusive = small, poorly fitted or top-dose-only effect, or effect the other way, or a change in a side signal; inactive = no such curve, though single readings can be large or run the other way; the % refers to the polarisation; note: potency is the fitted concentration of half-maximal effect
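Fluorescence polarization: 7 uM MLL-CXXC (stock) preincubated 5 min with compounds, then 50 nM fluorescein-HOX-A9 DNA (stock) added; 30 min ambient. Buffer 50 mM Tris-HCl pH 7.5, 50 mM NaCl, 1 mM DTT, 0.05% BSA.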
LDHA inh = qHTS assay for inhibitors of human lactate dehydrogenase | activity change, % (values are at about 110 or 230 µM) | L-lactate dehydrogenase A chain (Homo sapiens), P00338 | 0.15% of 480,000 active | purified LDHA, NADH/diaphorase-resazurin fluorescence; active compounds read low; in the data active = activity change below about -30%; inconclusive = mostly about -25% to -30%;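 note: plate controls were DMSO wells for no effect and wells without enzyme for full effect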
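Human LDH5 (2 nM) was incubated with 0.06 mM NADH and 0.2 mM pyruvate for 5 min at room temperature in Tris pH 7.4. Remaining NADH was coupled through diaphorase/resazurin, and resorufin fluorescence was read at 0 and 20 min.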
pAkt inh = HTS Assay for Inhibitors of Akt Phophorylation: Primary Screen. Neuro2A IGF-stimulated pAkt S473 HTRF, 20 min; active compounds read low. activity change, % for hits at 50 µM. 0.32% of 360,000 active; in the data active = activity change below about -80%; inconclusive = mostly about -51% to -80%; note: % is set by controls: 0 for no effect and ±100 for the full control effect
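Neuro2A cells (4,500/well, DMEM with 0.5% FBS) were treated with compound at a single 50 µM final concentration, stimulated with 6 nM IGF for 20 min at 37 °C, and lysed. Phospho-Akt Ser473 was read by HTRF as 665/615 ratio ×10^4.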
Menin MLL FP FL = qHTS Assay for Inhibitors Targeting the Menin-MLL Interaction in MLL Related Leukemias: Competition With Fluorescein Labeled MLL-derived Peptide. Fluorescence polarization, fluorescein-MLL peptide displacement from menin. 290,000 tested, under 10 active. AID 1766, 2009. FP activity change, % at 61.4 µM; active = well fitted curve in the direction sought with a large enough effect in the polarisation, not every such curve was filed as active; inconclusive = small, poorly fitted or top-dose-only effect, or effect the other way, or a change in a side signal; inactive = no such curve, though single readings can be large or run the other way; the % refers to the polarisation; note: % of control where 0% means no effect
mIDH1 inhibitor = qHTS for Inhibitors of mutant isocitrate dehydrogenase 1 (IDH1): qHTS; Isocitrate dehydrogenase [NADP] cytoplasmic (Homo sapiens), O75874; AID 602179, 2012; Potency, µM (series often up to 76.6 µM), inactives show top-dose activity change, negative = inhibition, most hits filed as inhibitors; IDH1-R132H enzyme, NADPH consumption, diaphorase/resazurin fluorescence; 0.093% of 390,000 active; note: potency is the fitted concentration of half-maximal effect; % is set by controls: 0 for no effect and ±100 for the full control effect; nearly all actives have a fitted effect of over 65% in size
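IDH1-R132H (0.5 ug/mL dispensed) in pH 7.5 Tris buffer was preincubated 30 min with compound, then given a substrate mix of 0.016 mM NADPH and 2 mM alpha-KG for 80 min at room temperature; remaining NADPH was read by diaphorase/resazurin fluorescence.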
Menin MLL FP TR = qHTS Assay for Inhibitors Targeting the Menin-MLL Interaction in MLL Related Leukemias: Competition With Texas Red Labeled MLL-derived Mutant Peptide | Menin + Texas Red MLL mutant peptide, fluorescence polarization | 0.23% of 270,000 active | Potency, µM (top dose mostly 61.6 µM), for the others: at the top dose FP activity change, negative = inhibition, hits mostly inhibitors | O00255; active = well fitted inhibition curve with a large enough effect in the polarisation, with a control signal flat, not every such curve was filed as active; inconclusive = small, poorly fitted or top-dose-only effect, or effect the other way, or a change in a side signal; inactive = no such curve, though single readings can be large or run the other way; the % refers to the polarisation; note: potency is the fitted concentration of half-maximal effect; % of control where 0% means no effect
Target sequence (O00255 whole entry, looked up): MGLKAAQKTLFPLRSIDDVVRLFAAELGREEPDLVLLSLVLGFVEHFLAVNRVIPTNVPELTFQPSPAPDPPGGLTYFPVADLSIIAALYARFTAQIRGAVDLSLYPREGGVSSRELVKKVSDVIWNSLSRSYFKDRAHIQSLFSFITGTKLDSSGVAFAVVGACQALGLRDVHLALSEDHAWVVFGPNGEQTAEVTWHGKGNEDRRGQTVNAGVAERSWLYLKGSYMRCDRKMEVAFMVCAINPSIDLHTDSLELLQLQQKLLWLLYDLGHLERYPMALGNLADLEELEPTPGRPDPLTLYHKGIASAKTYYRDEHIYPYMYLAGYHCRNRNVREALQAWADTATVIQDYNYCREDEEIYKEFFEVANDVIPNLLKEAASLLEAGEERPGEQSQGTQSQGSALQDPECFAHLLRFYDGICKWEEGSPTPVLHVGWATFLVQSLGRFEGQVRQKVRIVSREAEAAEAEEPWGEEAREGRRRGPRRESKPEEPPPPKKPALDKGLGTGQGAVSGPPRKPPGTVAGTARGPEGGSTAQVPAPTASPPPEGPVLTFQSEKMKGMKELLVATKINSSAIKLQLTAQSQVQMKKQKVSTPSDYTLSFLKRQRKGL
Resorufin autofl = qHTS for Inhibitors of mutant isocitrate dehydrogenase 1 (IDH1): Cherrypicks Autofluorescence Interference | Resorufin detection reagent fluorescence interference, cell-free | 750 tested, under 10 active | shares compounds with mIDH1 inhibitor | inhibition of signal, % at 51.2 µM;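 note: 0% = wells with normal resorufin and full inhibition = wells lacking resorufin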
WT IDH1 inh = qHTS for Inhibitors of mutant isocitrate dehydrogenase 1 (IDH1): Cherrypicks in WT IDH1; shares compounds with mIDH1 inhibitor; WT IDH1 enzyme, NADPH diaphorase/resazurin fluorescence; Potency, µM (titrated, usually from 115 µM), without a hit: at the highest dose activity change, negative = inhibition, usual class: inhibitors; 9% of 750 active;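 note: potency is the fitted concentration of half-maximal effect; 0% = full WT IDH1 enzyme control and full inhibition = no enzyme wells; nearly all actives have a fitted effect of over 55% in size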
mIDH1 confirm = qHTS for Inhibitors of mutant isocitrate dehydrogenase 1 (IDH1): Confirmation of Cherrypicks; 83% of 750 active; shares compounds with mIDH1 inhibitor; Potency, µM (doses to about 76.6 µM), inactives show at the top dose activity change, negative = inhibition, actives largely listed as inhibitors; IDH1 R132H enzyme, NADPH diaphorase/resazurin fluorescence; note: potency is the fitted concentration of half-maximal effect; nearly all actives have a fitted effect of over 50% in size
Active calls of the source: *; i = inactive; ? = inconclusive; / = not tested or not shown. Hits are enriched below; roughly 0.54% of the tested compounds scored in any of these assays. Unless noted, calls come from the whole dose curve; as a rule, active = well fitted curve in the direction sought with a large enough effect; inconclusive = small, poorly fitted or top-dose-only effect, or another doubt; inactive = no such curve, though single readings can be large; an effect the other way counts as inactive or inconclusive.

SMILES	MLL CXXC-DNA inh	LDHA inh	pAkt inh	Menin MLL FP FL	mIDH1 inhibitor	Menin MLL FP TR	Resorufin autofl	WT IDH1 inh	mIDH1 confirm
Cc1ccc(-c2ccc(/C=C3\C(=O)ON=C3c3ccccc3)o2)c([N+](=O)[O-])c1	?	-15	i	4	52µM*	?	7	79µM*	35µM*
CSc1nc(C)c2c(n1)N(c1ccc(O)cc1)CC2	5%	-4	i	-2	-1%	16%	/	/	/
Cc1cccc(/C=N/Nc2cc(N3CCOCC3)nc(N3CCOCC3)n2)c1	-4%	10	i	7	?	1%	-1	-5%	13µM*
Cn1c(C(=O)NCc2ccncc2)nc2ccccc2c1=O	/	20	/	/	/	/	/	/	/
CCOC(=O)c1ccccc1NC(=O)c1ccc2c(SCC(=O)O)c3c(nc2c1)CCCC3	0%	1	i	12	41µM*	59%	-2	71µM*	16µM*
CC(=O)c1cccc(N(C(=O)c2ccco2)C(C(=O)NC2CCCCC2)c2ccc(C)o2)c1 (configuration not stated)	6%	-6	i	3	?	-3%	1	1%	40µM*
COc1ccc(N(C(=O)/C=C/C(=O)Nc2cc(C)on2)C(C(=O)NC2CCCC2)c2ccccc2C)cc1 (configuration not stated)	9%	2	i	1	?	-29%	-11	6%	35µM*
Fc1ccccc1-c1nnc(SCc2ccccc2)n1C1CC1	/	7	/	/	/	/	/	/	/
Nc1cc2nc3ccccc3oc-2cc1=O	?	7	i	?	11%	/	/	/	/
COc1ccc(Cc2nnc(SCC(=O)Nc3ccc(C)cc3C)[nH]c2=O)cc1	/	-4	i	/	-4%	/	/	/	/
COc1cc(Cl)c(C)cc1NC(=O)c1ccc2c(SCC(=O)O)c3c(nc2c1)CCCC3	0%	-8	i	1	?	26%	5	?	28µM*
Cc1noc(NS(=O)(=O)c2ccc(NS(=O)(=O)c3ccc(C(C)(C)C)cc3)cc2)c1C	/	-2	i	/	40µM*	/	9	-7%	11µM*
